Laboratory results: PubChem BioAssay
For part of these data: Potency and affinity values are given separately. Calls of active or inactive are those of the source. Unless noted, no rule for the calls is given here.

What was measured:
[1] = antimalarial activity against Dd2 strain (AID 2302;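 active = growth inhibition above 50% at the single 2 µM test dose, taken to imply half-maximal potency below 2 µM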;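 also: 0% = DMSO untreated growth and 100% = chloroquine plus artemisinin killed control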); settings: P. falciparum Dd2 in RBCs, LDH growth readout, 72 h; at 2 µM; active compounds read high
[2] = human hepatoma cell viability loss – ATP luminescence, cytotoxicity control for P. falciparum antimalarial project, primary screen (AID 2303;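 active = inhibition above 50%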;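 also: 0% = DMSO wells and 100% = digitonin-killed cells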); settings: HepG2 viability, 24-48 h, at 10 µM, active compounds read high
[3] = biological target: L-lactate dehydrogenase (Plasmodium falciparum (isolate CDC / Honduras)) (UniProt Q27743); experiment: PfLDH activity inhibition – cell lysate, 3D7 strain, counter-screen for P. falciparum growth inhibition project (AID 2304);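 also: 0% = vehicle and 100% = reference inhibitor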; settings: P. falciparum 3D7 crude extract, LDH APAD/NBT absorbance; at 2 µM; active compounds read high
L-lactate dehydrogenase (Plasmodium falciparum (isolate CDC / Honduras)), sequence (Q27743 whole entry, looked up): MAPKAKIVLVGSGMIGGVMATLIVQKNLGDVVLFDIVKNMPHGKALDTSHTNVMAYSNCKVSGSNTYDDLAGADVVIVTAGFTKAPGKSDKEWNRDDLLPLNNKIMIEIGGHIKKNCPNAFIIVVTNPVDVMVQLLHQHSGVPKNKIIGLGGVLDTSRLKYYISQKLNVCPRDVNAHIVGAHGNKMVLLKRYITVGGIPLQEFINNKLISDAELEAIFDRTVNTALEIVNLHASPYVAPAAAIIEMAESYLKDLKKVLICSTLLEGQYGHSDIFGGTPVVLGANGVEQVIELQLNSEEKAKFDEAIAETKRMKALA

[4] = inhibition of 3D7 malaria parasite growth – strain 3D7 (AID 2306);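 also: 0% = DMSO wells and 100% = chloroquine plus artemisinin control wells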; settings: P. falciparum 3D7 erythrocytic growth, LDH absorbance, 72 h; at 2 µM; active compounds read high
[5] = biological target: Calcium-dependent protein kinase 1 (Plasmodium falciparum (isolate 3D7)) (UniProt P62344); experiment: PfCDPK1 kinase inhibitors, biochemical, TCAMS library (AID 1159585; cut-off not given, nearly all actives have IC50 up to about 0.98 µM;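 also: inhibitors leave more ATP so luminescence rises with inhibition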); settings: recombinant PfCDPK1, Kinase-Glo ATP depletion luminescence
Calcium-dependent protein kinase 1 (Plasmodium falciparum (isolate 3D7)), sequence (P62344 whole entry, looked up): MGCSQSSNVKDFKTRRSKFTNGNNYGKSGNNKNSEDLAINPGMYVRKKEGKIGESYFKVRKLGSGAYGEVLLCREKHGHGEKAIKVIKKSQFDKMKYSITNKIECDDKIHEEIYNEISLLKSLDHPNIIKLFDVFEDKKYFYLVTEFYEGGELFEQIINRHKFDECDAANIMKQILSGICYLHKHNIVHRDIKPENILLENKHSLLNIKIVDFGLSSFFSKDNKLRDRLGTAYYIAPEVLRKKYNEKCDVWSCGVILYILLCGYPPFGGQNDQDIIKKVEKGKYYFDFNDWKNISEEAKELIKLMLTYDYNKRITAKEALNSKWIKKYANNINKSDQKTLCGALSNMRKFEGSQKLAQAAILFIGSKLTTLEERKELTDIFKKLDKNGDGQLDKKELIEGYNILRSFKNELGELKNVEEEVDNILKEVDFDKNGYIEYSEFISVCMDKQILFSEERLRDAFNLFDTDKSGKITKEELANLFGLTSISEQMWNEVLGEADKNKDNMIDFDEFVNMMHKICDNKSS

[6] = biological target: Plasmodium falciparum protein kinase 6 (PK6, PF3D7_1337100) (UniProt Q8IDW1); experiment: PfPK6 kinase inhibitors, biochemical, TCAMS library (AID 1159586); settings: recombinant PfPK6, Kinase-Glo ATP depletion luminescence
Plasmodium falciparum protein kinase 6 (PK6, PF3D7_1337100), sequence (Q8IDW1 1-305): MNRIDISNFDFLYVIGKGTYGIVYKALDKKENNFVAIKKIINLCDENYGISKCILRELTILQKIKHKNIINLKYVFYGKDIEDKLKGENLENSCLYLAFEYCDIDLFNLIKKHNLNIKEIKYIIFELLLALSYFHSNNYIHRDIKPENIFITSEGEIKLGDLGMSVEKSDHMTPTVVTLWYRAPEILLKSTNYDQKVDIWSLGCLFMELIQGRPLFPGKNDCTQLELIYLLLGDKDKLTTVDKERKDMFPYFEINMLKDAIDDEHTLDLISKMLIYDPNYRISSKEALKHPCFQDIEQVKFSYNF

[7] = biological target: Protein kinase 7 (PK7), Plasmodium falciparum 3D7 (PF3D7_0213400) (UniProt Q7YTF7); experiment: inhibition of Plasmodium PK7 catalytic activity – biochemical, TCAMS antimalarial set, Kinase-Glo luminescence (AID 1159587); settings: recombinant PfPK7, Kinase-Glo ATP depletion luminescence
Protein kinase 7 (PK7), Plasmodium falciparum 3D7 (PF3D7_0213400), sequence (Q7YTF7 1-343): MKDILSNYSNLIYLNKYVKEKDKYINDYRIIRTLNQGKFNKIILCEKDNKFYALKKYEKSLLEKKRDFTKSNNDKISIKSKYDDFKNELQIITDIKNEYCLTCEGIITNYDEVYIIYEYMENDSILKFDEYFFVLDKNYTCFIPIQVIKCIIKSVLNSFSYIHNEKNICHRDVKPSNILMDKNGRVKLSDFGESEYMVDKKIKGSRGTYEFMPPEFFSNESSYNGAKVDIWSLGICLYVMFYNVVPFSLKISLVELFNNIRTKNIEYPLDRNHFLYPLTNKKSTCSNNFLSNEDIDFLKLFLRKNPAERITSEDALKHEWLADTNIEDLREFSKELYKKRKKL

[8] = biological target: Calcium-dependent protein kinase 4 (Plasmodium falciparum (isolate 3D7)) (UniProt Q8IBS5); experiment: PfCDPK4 kinase inhibitors, biochemical, TCAMS library (AID 1159588; cut-off not given, nearly all actives have IC50 up to about 0.91 µM); settings: recombinant PfCDPK4, Kinase-Glo ATP depletion luminescence
Calcium-dependent protein kinase 4 (Plasmodium falciparum (isolate 3D7)), sequence (Q8IBS5 whole entry, looked up): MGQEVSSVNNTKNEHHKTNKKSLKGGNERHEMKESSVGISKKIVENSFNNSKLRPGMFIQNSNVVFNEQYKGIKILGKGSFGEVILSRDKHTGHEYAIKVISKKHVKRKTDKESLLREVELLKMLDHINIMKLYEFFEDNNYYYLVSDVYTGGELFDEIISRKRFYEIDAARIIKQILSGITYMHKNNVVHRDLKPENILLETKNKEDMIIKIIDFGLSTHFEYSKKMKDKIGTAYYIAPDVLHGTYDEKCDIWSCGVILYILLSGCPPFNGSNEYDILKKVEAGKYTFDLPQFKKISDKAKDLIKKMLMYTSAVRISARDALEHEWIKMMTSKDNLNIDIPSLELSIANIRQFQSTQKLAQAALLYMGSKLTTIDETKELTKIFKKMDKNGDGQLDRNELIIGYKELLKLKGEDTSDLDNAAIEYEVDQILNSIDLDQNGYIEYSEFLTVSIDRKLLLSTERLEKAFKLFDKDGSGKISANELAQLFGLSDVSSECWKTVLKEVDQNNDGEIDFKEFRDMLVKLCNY

Clc1ccc(CNc2nc(NCCc3cnc[nH]3)nc(NC3CCCCC3)n2)cc1
active: growth inhibition [4] 100%
inactive: growth inhibition [1] 1% | inhibition [2] -5% | inhibition [3] -3% | outcome [5] | outcome [6] | outcome [7] | outcome [8]

CN(C)CC(=O)Nc1ccc(Nc2nccc(NCC(O)c3ccccc3)n2)cc1 (centres undefined)
inactive: growth inhibition [1] 2% | inhibition [2] -2% | inhibition [3] -4% | outcome [5] | outcome [6] | outcome [7] | outcome [8]
active: growth inhibition [4] 95%

COCCNC(=O)C1CCN(C(c2ccc(Cl)cc2)c2ccc(Cl)cc2)CC1
inactive: inhibition [2] 3% | inhibition [3] -3% | outcome [5] | outcome [6] | outcome [7] | outcome [8]
active: growth inhibition [1] 73% | growth inhibition [4] 86%
